Laboratory results as given in the supplement of paper PMC11417369.
In all, about 25,000 sequences were measured (“ln(normalized median fluorescence intensity)”: median about 9.7, highest 2% from about 11 on). The sample as a whole holds a higher share of the highest values than the screen did.

The sequences below were run on PfAP2-HC AP2 domain (GST-tagged) (assay: gcPBM binding intensity (ln(normalized median fluorescence intensity)); higher = stronger DNA binding).
Procedure, shortened: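 Binding intensity is the highest Masliner-normalised natural-log median intensity over replicate spots in either probe orientation. To obtain it, GST-tagged P. falciparum DNA-binding domains made in E. coli were incubated for 1 h on an Agilent 4 × 180k array of primer-extended double-stranded 36-bp intergenic genomic probes plus negative controls. Detection used Alexa488 anti-GST antibody with scanning at 488 nm.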

Sequence	gcPBM binding intensity (ln)
TAAATAAATAAAAAAACACACATATAAATATAAATA [CACACA_site7815]	9.93
TTTTTTTAAAACAAAAAAAAAAAAAAAAAAAAAAAA [TGCATGCA_negctrl_site418]	8.22
TATCCTAATGCTACCACACACACAAAAACAAATAAT [CACACA_site2609]	10.7
TAAAAAATAAAATAATGTACATATGAATTATATATT [XGTACX_site8398]	9.68
AACTTTGGCAAACACACACACACACCCACACCCACA [CACACA_site588]	10.5
ATATATTGATATATGTGTACATAGCTTATTTCATTT [XGTACX_site1800]	9.74
ACCATATAAATAAACACACACACACGGATATAAATA [CACACA_site7157]	10.6
ACATGTGAACATTCAATGCACACGATGTAATTATAC [CACACA_site14]	9.84
AATACATATAAAAGTACACACACACCCATATATATA [CACACA_site8220]	10.5
AAATTTATGAACCTAGTGCAGAAATTAAAAAGATGA [GTGCAC_site9396]	9.54
TTTTTATAATGATACATATATTATTTTATTCTTAAT [CACACA_negctrl_site124]	9.54
TTTTTTTTTTATGGTACACACACGCGTATGGTTGCA [CACACA_site1876]	10
AACACATACAGACACACACACAAAAAAAAAAAAAAA [CACACA_site6322]	10.9
ATAGTATACGGACACACACACACACCGATATATATA [CACACA_site5032]	11.2
TCTTGATCTTATATATATCTACAATATTTTATACAT [TGCATGCA_negctrl_site569]	10.2
AAATGAATAAAATTTATTTATAAAAGAAAAATCACA [GTGCAC_negctrl_site225]	9.57
AAAAAAACAACATGCACACGCACACCCAAAAAAAGC [CACACA_site72]	10.7
ACCATACATACATACACACACACACGCATATTTATA [CACACA_site7386]	11.2
TTTATTAATGGACACACACACACACCCAAAATAAAA [CACACA_site4294]	10.5
AAAAAAAAAAAACATACACACATACATACAGATATA [CACACA_site4681]	10.1
CGCACCCACAGACACACACACACATATATATATATA [CACACA_site2202]	11.4
TATTACATACCTTATTGTACAAATTATATATTAAAG [XGTACX_site7334]	9.54
TCATAAAGAACAAAGTGTACCTATATATTACATACA [XGTACX_site7595]	9.59

Sequence	gcPBM binding intensity (ln)
ATACATCAAGGACACACACACACACCCACACCCACA [CACACA_site8013]	11.1
AATACATACAGACACACACACACATATATATATATA [CACACA_site3558]	11.5
TTTTTTATATATGTGTGTGTGTGTGTGTCAAGTTTA [GTGCAC_negctrl_site460]	11.1
TTTTTAAAATATTTAACACACAATTTTAATGCATAA [CACACA_site6036]	9.61
ACCGTGGGAGGACACACACACACACGCACATATATA [CACACA_site6289]	11.1
ATACACAAAATTATTAAATCAATAAATATATGGTTT [CACACA_negctrl_site353]	9.57
GTAGACTGAAACCACACACACATATATAAATATATT [CACACA_site6433]	10.4
TTATATTATAGACACACACACAAAAAAAAAAAAAAA [CACACA_site3816]	10.1
TATATGTTTGAATATACACACAACATATTTATATAT [CACACA_site7832]	9.74
TCATTTCACAGACACACACACACAATATATTTCCTT [CACACA_site9295]	10.8
AAAAAAATAAAACACACACACAAAAAAATAAAAATA [CACACA_site465]	10.8
CATATATACTCATACACACACACACCGACACAGACA [CACACA_site5026]	10.3
ATTATTTACCACAACACACAAATATTTACCAATCAT [CACACA_site5472]	10.5
AAACAAAAAATTTAAAGTACAAAAATTATGATTGTT [XGTACX_site465]	9.62
ACCTATTTCAAACACACACACACACTAACAAACATA [CACACA_site8233]	10.8
ACATAAATTTAATACACACACAAAGAAAAAAAAAAA [CACACA_site4088]	10.9
AAAAAAAACGCACATACACACACACCCATATATATA [CACACA_site9118]	10.4
TTTATTTATTAATACACACACACACGCCCACAAAAT [CACACA_site6253]	10.5
ATTTATTATATATAGTGTACGTTCTTAATTATAATT [XGTACX_site7480]	9.69
TTTTTAAAAATATACACACACAGATATTATAGATAT [CACACA_site6511]	10.1
AAGTTCAAAATAAATGGTACAGAAGTATATATATCA [XGTACX_site174]	9.75
AATAGATATATAAATACACACAAACATACCTATATA [CACACA_site7823]	10.6
AAAAAAAAAAATATAACACACAACAAAAAAATATAT [CACACA_site1753]	10.4

Sequence	gcPBM binding intensity (ln)
GAAAATTTATATTGCACACATAGGGAATAAAAAAAA [CACACA_site2146]	9.99
AACGAAGCATAAAATGTTATGTATATATATAAATAT [TGCATGCA_negctrl_site304]	9.79
GTACCTATTTCATACACACACACACGCAAACAAACA [CACACA_site6590]	11.1
TCAAAGCACAGATACACACACATATATATATATATA [CACACA_site287]	10.1
AAAGAAAGAAAACACACACACATATATATATATCAA [CACACA_site3743]	10.9
GTAGAGAAAAAAATGTGGACACAAAAAATAAAAAGG [XGTACX_site4058]	9.79
ATATATACCTAAGACACACACATATAGATTTATATA [CACACA_site6498]	10.4
ATCAACATTATGTTTAGTACTTAGTGAATTGTTAAT [XGTACX_site4913]	9.65
TCATTTCACAGACACACACACACAAGATATTTCCTT [CACACA_site7774]	11.1
AAATATATATACCACACACACATACCTCTATTTGTA [CACACA_site1854]	11.1
AAGAAAAAAAAAATTACACACTGCGGACATACACAA [CACACA_site4838]	9.98
TAATTATGCGGACACACACACACACCCAACTAAAAA [CACACA_site5427]	10.9
TCATAGTATAGACACACACACACACGCATATAAATA [CACACA_site6915]	10.5
TTAATATAAGCAAATACACACACACCGATATATATA [CACACA_site9269]	11.1
AAAAAAAAAAAAAACACACACACACCCATACAAAAT [CACACA_site1446]	11.6
AAGGACAACAAACAAACACACACAAAAAAAAAATAA [CACACA_site9263]	10.2
TAATTACCATATGGTACACACATATATATCTGTATA [CACACA_site5849]	9.96
TAAAAGTTGAAGCACACACACAAAAGAAATACAATA [CACACA_site6649]	11.3
TACATACAGAAACACACACACACATATATATATATA [CACACA_site2919]	11.1
TATATATATATGTGTACACATTTGTCAGATTATATA [CACACA_site4813]	9.79
CACAGACACGGACACACACACACACCCATATATATA [CACACA_site4354]	11.3
TATATATATATTTATACACACACATATATTTATATA [CACACA_site8054]	10.1
TAAATACAGAAACACACACACAAATATATACATACA [CACACA_site2880]	10.5

Sequence	gcPBM binding intensity (ln)
AATATTTATAAAGACACACAAACAAAAAGGATAAAA [CACACA_site2985]	10.3
CAAAATAATATATATACACACACACCGATATATATA [CACACA_site8082]	10.8
TTTTAATTAAAACACACACACACATATATATATATA [CACACA_site2291]	10.6
TATGTGTATTTATTTGCATGTTGGTTGTATTTTTTC [TGCATGCA_site479]	10.4
CATACATATAAACACACACACACACCCACCCACAAA [CACACA_site8059]	10.6
AGCACCCACCAACACACACACACACCCACCCACCGA [CACACA_site368]	11.2
AAAATTTAATATAATGCACACATAAAAAAAAATTCA [CACACA_site8640]	9.77
TTTGTGTGTGCGTGTGCATGTTGTTTTTTTCTATAA [TGCATGCA_site17]	11.7
AATTTCTACTATTGTATGCACTTTCATACATACATA [GTGCAC_site9924]	9.92
TTTAATCAAATTAAAAGTACAGAATTGTTCATGTAG [XGTACX_site1229]	9.53
TATATATATATATATACACACACACCCACCAAAGCG [CACACA_site7904]	10.1
GTATAATTGGAAATTACACACCTTAGAATGTAACAT [CACACA_site4059]	9.68
TCCCAATTTATTATGTGTACTTATTATATACATATA [XGTACX_site4033]	9.72
CATACATACAAACACACACACATATAAATACATACA [CACACA_site4625]	11.2
AACAATGTTGTACATACACACACACTAATAAAAAAT [CACACA_site8758]	10.3
TTTCTAATTATTTCCCTTCAAATATATTAATATCGT [CACACA_negctrl_site429]	9.55
ATATTAAGTTTTATTACACACTCTCAATTTTTATTT [CACACA_site4206]	9.87
AATATAAAAATGCACACACACAAAAAAAAAAAAAAA [CACACA_site6546]	10.9
TATATATATAGACACACACACACATATATATATATA [CACACA_site9366]	10.7
AAAAAAAAAAAAAAAACACACATATATATATATATA [CACACA_site2436]	10.4
ATTTTGTGTAGTGATGCATGTTATATATATATTTGA [TGCATGCA_site422]	9.83
